From PubChem BioAssay come the findings set out here.

Structures are written as SMILES.

The test system of this assay is Sonic hedgehog protein (Shh). The assay is described as follows: Sonic hedgehog microarray binding compounds – biochemical, small-molecule microarray, 635/667 nm fluorescence, primary screen (AID 1151).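 Also: Shh protein binding to compounds spotted on small-molecule microarray slides; score combines spot fluorescence intensity with signal-to-noise across triplicate slides.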 Particulars: 635 nm fluorescence, higher = more signal.
`CO[C@H]1COC(=O)[C@H](CCSC)NC(=O)CC=C[C@@H](C)[C@H](OC)COC(=O)[C@@H](OCc2ccccc2)C=C[C@@H]1C` displayed a composite z-score of 1.9.
`COC(=O)[C@H](C)NC(=O)CCC1CC(OC(=O)NCCc2ccc(F)cc2)CC2(CCCC(COC(=O)NCCc3ccccc3OC)O2)O1` (stereo partly specified) gave a composite z-score of 0.985.
For `CC(C)CN1CCc2nc(-c3ccccc3)c3c(c2C1)CO[C@@H](C)C3` the value was 0.421; for `CC(C)[C@@H](OCc1ccccc1)[C@H](C)CON=C1[C@H]2CCn3c(=O)n(-c4ccccc4)c(=O)n3[C@H]2[C@H](O)[C@@H]2O[C@H]12`, 0.89; for `CON=C(C)CCN1CCc2nc(-c3ccccc3)c(-c3ccccc3)cc2C1`, 0.872.
For `COc1ccc(OC[C@H]2CN3[C@@H](CC[C@@H](C)[C@@H]3c3ccc(Br)cc3)C(=O)O2)cc1` the value was 0.583; for `O=C(NN=C1C[C@@H](O)[C@@H](O)[C@@H]2[C@@H]3C(=O)N(c4ccc(F)cc4F)C(=O)[C@@H]3CC[C@H]12)OCc1ccccc1`, -0.836.
For `COC(=O)[C@H](C)NC(=O)CCC1CC(OC(=O)NCc2cccc3ccccc23)CC2(CCCC(COC(=O)NCc3ccccc3)O2)O1` (stereo partly specified) the value was 1.07; for `O=C1C2=CC[C@H]3C(=O)N(C4CCCCC4)C(=O)[C@H]3[C@H]2[C@H](O)[C@@H]2O[C@H]12`, -0.689.
With `C#CCCCON=C1C[C@@H](O)[C@@H](O)[C@@H]2[C@@H]3C(=O)N(C[C@@H]4CCCO4)C(=O)[C@@H]3CC[C@H]12`, the composite z-score was found to be 0.554.
With `O=C1[C@H]2CCn3c(=O)n(-c4ccccc4)c(=O)n3[C@H]2[C@H](O)[C@@H]2O[C@H]12` the figure was 0.24; with `CC(=O)OC[C@H]1O[C@H](CC=NOCC[C@@H]2C=C[C@H](OC(C)=O)[C@@H](COC(C)=O)O2)C=C[C@@H]1OC(C)=O`, 0.654; with `CCCNC(=O)OC[C@H]1O[C@H](CCON=C[C@@H](C)[C@H](OCc2ccccc2)C(C)C)C=C[C@@H]1Oc1ccc(OC)cc1`, 0.0021.
As to `CC(CCC(=O)OC[C@H]1O[C@H](C#Cc2ccccc2)C=C[C@@H]1Oc1ccc(C)cc1)=NOC(C)CN1CCCCc2nc(C)c(C)cc21` (stereo partly specified), the composite z-score was determined as 0.517.
For `CCN1C(=O)[C@H]2[C@H]3[C@H](O)[C@H](O)CC(=NNC(=O)OCc4ccccc4)[C@H]3CC[C@H]2C1=O` the value was -0.486.
For `CO[C@@H](C(C)C)[C@@H](C)C1OC(=O)CC1O` (stereo partly specified) the value was -0.595; for `CC(C)=NOC(C)CN1CCCc2nc(C)c(C)cc21` (stereo unspecified), 1.35; for `CO[C@@H]1[C@H](O)CO[C@H]1C=Cc1ccccc1`, -0.0147.
`COc1ccc(O[C@H]2C=C[C@@H](C#Cc3ccccc3)O[C@@H]2CO)cc1` displayed a composite z-score of 0.0864.
For `CC(CCC(=O)OC[C@H]1O[C@H](C#Cc2ccccc2)C=C[C@@H]1Oc1ccc(C)cc1)=NOC[C@@H](C)[C@H](OCc1ccccc1)C(C)C` the value was 0.0623.
For `CC(CCN1CCc2nc(-c3ccccc3)c(-c3ccccc3)cc2C1)=NOC(C)CN1CCCc2nc(C)c(C)cc21` (stereo unspecified) the value was 0.667.
With `CCOC(=O)[C@H](CC(C)C)NC(=O)CCC1CC(OC(=O)NCc2ccc3c(c2)OCO3)CC2(CCCC(COC(=O)NCCc3ccc(Cl)cc3)O2)O1` (stereo partly specified) the figure was 1.86.
On to `CC(=O)OC[C@H]1O[C@@H](ON=C(C)CCC(=O)OC[C@H]2O[C@H](C#Cc3ccccc3)C=C[C@@H]2Oc2ccc(C)cc2)[C@H](OC(C)=O)[C@@H](OC(C)=O)[C@@H]1OC(C)=O`, for which the composite z-score turned out to be 1.19.
With `CC(C)CON=C1C[C@@H](O)[C@@H](O)[C@@H]2[C@@H]3C(=O)N(c4ccc(F)cc4F)C(=O)[C@@H]3CC[C@@H]12` the figure was 0.583.
For `CCOC(=O)CCN1C(=O)[C@H]2[C@H]3[C@H](O)[C@H](O)CC(=NO[C@@H]4O[C@H](CO)[C@@H](O)[C@H](O)[C@H]4O)[C@H]3CC[C@H]2C1=O`, the composite z-score turned out to be 0.493.
Compound `CCOC(=O)[C@H](Cc1ccccc1)NC(=O)CCC1CC(OC(=O)NCc2cccc3ccccc23)CC2(CCCC(COC(=O)NCCc3ccc(Cl)cc3)O2)O1` (stereo partly specified) yielded a composite z-score of 0.932.
The compound `CCN1C(=O)[C@H]2[C@H]3[C@H](O)[C@H](O)CC(=NOC[C@@H](O)COCc4ccco4)[C@H]3CC[C@H]2C1=O` came in with a composite z-score of 1.97.
With `C#CCCCON=C1C[C@@H](O)[C@@H](O)[C@@H]2[C@@H]3C(=O)N(C4CCCCC4)C(=O)[C@@H]3CC[C@@H]12` the figure was 0.353; with `COC(=O)[C@H](CCSC)NC(=O)CC=C[C@@H](C)CO`, 2.18; with `CCc1cc2c(nc1CC)CCN(CCC(C)=NO[C@@H]1O[C@H](COC(C)=O)[C@@H](OC(C)=O)[C@H](OC(C)=O)[C@H]1OC(C)=O)C2`, 1.88.
Compound `CO[C@H]1COC(=O)[C@H](C)COC(=O)[C@H](C)NC(=O)CC=C[C@H]1C` registered a composite z-score of 1.88.
With `COC(=O)[C@H](C)NC(=O)CCC1CC(OC(=O)NCc2ccc3c(c2)OCO3)CC2(CCCC(COC(=O)NCCCN3CCCC3=O)O2)O1` (stereo partly specified) the figure was 0.78; with `COc1ccc(COC(=O)NN=C2C[C@@H](O)[C@@H](O)[C@@H]3[C@@H]4C(=O)N(C[C@@H]5CCCO5)C(=O)[C@@H]4CC[C@@H]23)cc1`, 0.0407; with `COc1ccc(COC(=O)NN=C2C[C@@H](O)[C@@H](O)[C@@H]3[C@@H]4C(=O)N(C(C)(C)C)C(=O)[C@@H]4CC[C@@H]23)cc1`, 0.612.
For `CCOC(=O)[C@H](CC(C)C)NC(=O)CCC1CC(OC(=O)NCc2ccc3c(c2)OCO3)CC2(CCCC(COC(=O)NCc3ccccc3)O2)O1` (stereo partly specified) the value was 1.84; for `CC(C)[C@H](NC(=O)OC(C)(C)C)[C@@H](O)CC(=O)C(C)(C)C`, 0.473.
